Measured values taken from PubChem BioAssay.
The source made the active and inactive calls. Unless noted, the rule behind the calls is not given here.

Tests used:
[1] = viability loss with induced miR-34 in A549 – imaging, A549 dox-inducible miR-34, nuclei and caspase counts, primary screen (AID 1347080;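 active = compounds whose cell count with miR-34 switched on is under 0.7 times the count with it off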); conditions: A549 miR-34 inducible, Hoechst nuclei count, 48 h
[2] = compounds altering HSF1 focus formation in cells – imaging, Selleck Cancer Library (AID 1347162; in the data active = plate-normalised HSF1 focus index below about 0.46); conditions: human cells, HSF1 nuclear foci imaging, at 10 µM; SSMD: measured here: HSF1 foci SSMD mean; cell count: measured here: cell number; plate-normalised HSF1 focus index: stronger effect = lower value
[3] = MELAS cybrid and Rieske KO viability enhancers – cell-based, MELAS cybrids, Rieske KO mouse fibroblasts, CellTiter-Glo, primary screen (AID 1508586;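 active = mean z-score across replicates of 1.96 or higher in either the MELAS or the Rieske mutant cell line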;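 note: z relative to plate mean and SD of compound and empty wells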); conditions: low glucose
[4] = compounds altering viability of human ES cells (AID 493140); conditions: human embryonic stem cell survival screen; stronger effect = higher value;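 note: cells exposed to compounds for four days before counting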
[5] = chitosan synthesis blockers in C. neoformans – flow cytometry, Cibacron Brilliant Red staining (AID 1347148); conditions: Cryptococcus neoformans chitosan, stronger effect = lower value; at 10 µM unless noted;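 note: compound exposure lasted three days at 37 degrees C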
[6] = system: Hepatitis C virus NS3 helicase; assay: blockers of NS3h binding to ssDNA – biochemical, fluorescence polarization, LOPAC1280 library, primary screen (AID 687035; in the data active = inhibition above about 37%); conditions: Purified HCV NS3 helicase, Cy5-dT15 ssDNA binding fluorescence polarization; stronger effect = higher value; concentration not given here
[7] = compounds altering Cy5-DNA-NS3h complex signal – biochemical, LOPAC1280, artefact control for HCV NS3 helicase inhibitor project (AID 687037); conditions: Cy5-DNA-NS3h complex fluorescence interference counterscreen
[8] = blockers of cellular phospholipid synthesis – cell-based, LOPAC library, screen 4, primary screen (AID 1347384); conditions: animal cells, phospholipid biosynthesis inhibition screen; at 10 µM
[9] = target: NAD(+) hydrolase SARM1 (Homo sapiens) (UniProt Q6SZW1); assay: blocking NAD cleavage by SARM1 SAM-TIR – cell lysate, NAD-Glo luminescence (AID 1508614;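 active = compound whose remaining NAD level is above about 45 nM, limit read from the data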;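 note: higher remaining NAD means stronger inhibition of SARM1 NADase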); conditions: SAM-TIR HEK293T lysate NADase, at 1 µM, stronger effect = higher value
[10] = galactose survival enhancers in mitochondrial complex I cybrids – cell-based, galactose medium, ATP luminescence, primary screen (AID 1645843;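 active = z-score of at least 1.8 in each of two replicates, scored against plate mean and spread of sample wells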;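 note: positive z means more ATP and so rescue of galactose-driven cybrid death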); conditions: complex I mutant cybrid cells, 72 h, stronger effect = higher value
[11] = compounds altering circadian rhythm period length – cell-based, LOPAC library, luminescence reporter (AID 2774); conditions: circadian reporter cells, at 7 µM, actives lie on both sides;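 note: values are relative to mean of DMSO wells on each plate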
[12] = P. berghei load reduction in hepatocytes – cell-based, HepG2, luciferase luminescence, HepG2 viability, primary screen (AID 624349; in the data active = parasite load remaining mostly below about 12%, no sharp cut-off; inactive = mostly above about 10%;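 note: 100% = mean of DMSO negative control wells on the same plate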); conditions: P. berghei liver stage in HepG2, luciferase luminescence, concentration not given here; parasite load remaining: stronger effect = lower value; viability: measured here: HepG2 viability without parasites
[13] = stronger effect = lower value, cell number ratio, induced over uninduced
[14] = measured here: relative caspase fold change +Dox/-Dox
[15] = measured here: total cells with miR-34 induction, stronger effect = lower value
[16] = measured here: total cells without miR-34 induction
[17] = MELAS cybrid survival, CellTiter-Glo 48 h, stronger effect = higher value
[18] = Rieske KO mouse fibroblast survival, CellTiter-Glo 72 h

Sequence of NAD(+) hydrolase SARM1 (Homo sapiens) (Q6SZW1 whole entry, looked up): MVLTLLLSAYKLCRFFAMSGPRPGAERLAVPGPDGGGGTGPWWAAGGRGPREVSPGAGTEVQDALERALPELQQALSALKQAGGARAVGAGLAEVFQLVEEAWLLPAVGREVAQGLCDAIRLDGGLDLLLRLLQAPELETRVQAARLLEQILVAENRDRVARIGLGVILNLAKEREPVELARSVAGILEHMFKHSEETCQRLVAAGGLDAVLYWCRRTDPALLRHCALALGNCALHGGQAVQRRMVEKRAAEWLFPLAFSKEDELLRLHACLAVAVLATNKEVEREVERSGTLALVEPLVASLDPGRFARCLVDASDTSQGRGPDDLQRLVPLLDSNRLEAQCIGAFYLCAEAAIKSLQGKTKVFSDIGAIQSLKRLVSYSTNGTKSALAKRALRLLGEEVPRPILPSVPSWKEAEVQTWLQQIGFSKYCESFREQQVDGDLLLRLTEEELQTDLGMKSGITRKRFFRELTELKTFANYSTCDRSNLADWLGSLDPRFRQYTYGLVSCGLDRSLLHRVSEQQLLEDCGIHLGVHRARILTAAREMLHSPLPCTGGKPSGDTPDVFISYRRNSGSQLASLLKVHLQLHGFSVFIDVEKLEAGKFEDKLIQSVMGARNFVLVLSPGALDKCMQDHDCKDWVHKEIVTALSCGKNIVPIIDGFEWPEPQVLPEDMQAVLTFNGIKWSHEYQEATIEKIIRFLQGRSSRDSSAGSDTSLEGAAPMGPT

C=CC(=O)N1CCCC(n2nc(-c3ccc(Oc4ccccc4)cc3)c3c(N)ncnc32)C1 (stereo not given)
fold change [1, 13]: 0.863 (inactive)
fold change [1, 14]: 0.762
cell count [1, 15]: 7670
cell count [1, 16]: 8890
SSMD [2]: 2.74
cell count [2]: 7290
plate-normalised HSF1 focus index [2]: 1.17 (inactive)
z-score [3, 17]: -0.153 (inactive)
z-score [3, 18]: -0.517

CCCCC/C=C\C/C=C\C/C=C\C=C\[C@@H](O)CCCC(=O)O
survival [4]: 128 (inactive)
fold change [1, 13]: 0.957 (inactive)
fold change [1, 14]: 1.24
cell count [1, 15]: 5700
cell count [1, 16]: 5960
fold fluorescence [5]: 4.16 [at 1 µM] (inactive)

CCOC(=O)[C@H](CCc1ccccc1)N[C@@H](C)C(=O)N1[C@H](C(=O)O)C[C@H]2CCCC[C@@H]21
inhibition [6]: -4% (inactive)
fluorescence ratio (interference) [7]: 1 (inactive)
fold change [1, 13]: 1.13 (inactive)
fold change [1, 14]: 0.831
cell count [1, 15]: 11100
cell count [1, 16]: 9850
outcome [8]: inactive
remaining NAD [9]: 10 nM (inactive)
z-score [10]: 0.51 (inactive)

O=C(O)c1cc(N(Cc2ccccc2O)Cc2cc(O)ccc2O)ccc1O
survival [4]: 94.2 (inactive)
fold change [1, 13]: 0.907 (inactive)
fold change [1, 14]: 1.1
cell count [1, 15]: 5160
cell count [1, 16]: 5680
fold fluorescence [5]: 4.34 [at 131.1 µM] (inactive)

Cc1nc2n(c(=O)c1CCN1CCC(c3noc4cc(F)ccc34)CC1)CCCC2O (stereo not given)
inhibition [6]: -4% (inactive)
fluorescence ratio (interference) [7]: 1 (inactive)
fold change [1, 13]: 1.04 (inactive)
fold change [1, 14]: 0.907
cell count [1, 15]: 9980
cell count [1, 16]: 9570
outcome [8]: inactive
remaining NAD [9]: 10 nM (inactive)
z-score [10]: -0.155 (inactive)

CN(C)CC(O)Cn1c2ccc(Br)cc2c2cc(Br)ccc21 (stereo not given)
fold change [1, 13]: 0.735 (inactive)
fold change [1, 14]: 1.58
cell count [1, 15]: 200
cell count [1, 16]: 272
outcome [8]: inactive

CC[C@H]1OC(=O)[C@H](C)C(O[C@H]2C[C@@](C)(OC)[C@@H](O)[C@H](C)O2)[C@H](C)[C@@H](OC2O[C@H](C)C[C@H](N(C)C)[C@H]2O)[C@](C)(O)C[C@@H](C)CN(C)[C@H](C)[C@@H](O)[C@]1(C)O (stereo not given in full)
fold change [1, 13]: 1.06 (inactive)
fold change [1, 14]: 1.99
cell count [1, 15]: 10100
cell count [1, 16]: 9500
outcome [8]: inactive
z-score [10]: -0.895 (inactive)

CCCC(=O)O
fold change [1, 13]: 0.924 (inactive)
fold change [1, 14]: 0.39
cell count [1, 15]: 4770
cell count [1, 16]: 5160
SSMD [2]: 1.8
cell count [2]: 7190
plate-normalised HSF1 focus index [2]: 1.11 (inactive)

O=C(CCc1ccncc1)NNC(=O)N1Cc2ccccc2Oc2ccc(Cl)cc21
fold change [1, 13]: 1.04 (inactive)
fold change [1, 14]: 1.18
cell count [1, 15]: 8820
cell count [1, 16]: 8460
outcome [8]: inactive
z-score [10]: -0.355 (inactive)

CC(C)(NS(=O)(=O)c1ccc(Oc2ccc(F)cc2)cc1)C(=O)NO
fold change [1, 13]: 1.15 (inactive)
fold change [1, 14]: 0.625
cell count [1, 15]: 7840
cell count [1, 16]: 6810
outcome [8]: inactive
z-score [10]: -1.27 (inactive)

CN(CCCOc1ccc(Cc2ccccc2)cc1)CCC(=O)O
fold change [1, 13]: 0.994 (inactive)
fold change [1, 14]: 1.84
cell count [1, 15]: 9930
cell count [1, 16]: 9990
outcome [8]: inactive
z-score [10]: 0.275 (inactive)

Brc1cc2c(cc1[C@H]1Nc3ccccc3[C@H]3C=CC[C@H]31)OCO2
fold change [1, 13]: 1.18 (inactive)
fold change [1, 14]: 1.55
cell count [1, 15]: 6800
cell count [1, 16]: 5750
outcome [8]: inactive
z-score [10]: -0.59 (inactive)

CCCCC/C=C\C/C=C\CCCCCCCC(=O)NCC(=O)O
survival [4]: 52.3 (inactive)
fold change [1, 13]: 0.95 (inactive)
fold change [1, 14]: 1.28
cell count [1, 15]: 6210
cell count [1, 16]: 6540
fold fluorescence [5]: 3.7 (inactive)

CO[C@H]1O[C@@H]2O[C@]3(C)CC[C@@H]4[C@@H](C)CC[C@H]([C@H]1C)[C@]24OO3
fold change [1, 13]: 0.984 (inactive)
fold change [1, 14]: 1.93
cell count [1, 15]: 9680
cell count [1, 16]: 9830
outcome [8]: inactive
z-score [10]: -0.71 (inactive)

Nc1ncnc2c1c(-c1ccc(Oc3ccccc3)cc1)cn2C1CCCC1
period change [11]: 0.07 h (inactive)
parasite load remaining [12]: 28.7% (inactive)
viability [12]: 78.8%
inhibition [6]: 2% (inactive)
fluorescence ratio (interference) [7]: 1 (inactive)
fold change [1, 13]: 1.28 (inactive)
fold change [1, 14]: 0.999
cell count [1, 15]: 4440
cell count [1, 16]: 3470
SSMD [2]: -0.154
cell count [2]: 6750
plate-normalised HSF1 focus index [2]: 0.99 (inactive)
outcome [8]: inactive
z-score [10]: -1.02 (inactive)

Cc1oc(S(=O)(=O)N2CCCCC2)cc1NC(=O)Nc1ccccc1
fold change [1, 13]: 0.9 (inactive)
fold change [1, 14]: 1.24
cell count [1, 15]: 5590
cell count [1, 16]: 6210
SSMD [2]: 2.84
cell count [2]: 6950
plate-normalised HSF1 focus index [2]: 1.17 (inactive)

CCCCC/C=C\C/C=C\CC1OC1C/C=C\CCCC(=O)O (stereo not given)
survival [4]: 95.7 (inactive)
fold change [1, 13]: 1.01 (inactive)
fold change [1, 14]: 1.19
cell count [1, 15]: 5810
cell count [1, 16]: 5750
fold fluorescence [5]: 5.26 [at 1 µM] (inactive)

Fc1ccc2[nH]c(CN3CCN(c4ccccn4)CC3)cc2c1
fold change [1, 13]: 0.975 (inactive)
fold change [1, 14]: 1.18
cell count [1, 15]: 8710
cell count [1, 16]: 8930
outcome [8]: inactive
z-score [10]: -1.13 (inactive)

CC(=O)N[C@@H](CSC/C=C(\C)CCC=C(C)C)C(=O)O
survival [4]: 97.5 (inactive)
fold change [1, 13]: 0.983 (inactive)
fold change [1, 14]: 1.12
cell count [1, 15]: 5900
cell count [1, 16]: 6000
fold fluorescence [5]: 5.25 (inactive)

O=C1Nc2ccc(I)cc2C1=Cc1cc(Br)c(O)c(Br)c1
inhibition [6]: -1% (inactive)
fluorescence ratio (interference) [7]: 1 (inactive)
fold change [1, 13]: 1.04 (inactive)
fold change [1, 14]: 0.568
cell count [1, 15]: 7930
cell count [1, 16]: 7600
outcome [8]: inactive
z-score [3, 17]: -0.141 (inactive)
z-score [3, 18]: -0.283

CCCOC(=O)c1c(-c2ccccc2)nc(CC)c(C(=O)SCC)c1CCC
period change [11]: -0.02 h (inactive)
inhibition [6]: -3% (inactive)
fluorescence ratio (interference) [7]: 1 (inactive)
fold change [1, 13]: 1.01 (inactive)
fold change [1, 14]: 0.935
cell count [1, 15]: 9020
cell count [1, 16]: 8910
outcome [8]: inactive
z-score [10]: -1.19 (inactive)
